According to paper PMC11006913:

Experiments:
Assay in all cases: PBM; 200 nM protein, PBS
Details in all cases: dsDNA, one strand shown
HESX1 [1] = target: HESX1 (Homo sapiens, UniProt Q9UBX0 95-180, R165K)
SHOX [2] = target: SHOX (Homo sapiens, UniProt O15266 103-189)
ALX4 = ALX4 (Homo sapiens, UniProt Q9H161 200-286, Q225E)
HESX1 [3] = target: HESX1 (Homo sapiens, UniProt Q9UBX0 95-180)
MSX2 = MSX2 (Homo sapiens, UniProt P35548 130-214, R199I)
ALX1 [4] = target: ALX1 (Homo sapiens, UniProt Q15699 118-204, L144V)
Sequence of ALX1 (Homo sapiens, UniProt Q15699 118-204, L144V) (Q15699 118-204 L144V): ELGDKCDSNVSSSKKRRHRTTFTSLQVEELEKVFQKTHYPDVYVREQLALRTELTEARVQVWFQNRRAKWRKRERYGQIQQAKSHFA

ALX3 [5] = target: ALX3 (Homo sapiens, UniProt O95076 139-225, N203Q)
Sequence of ALX3 (Homo sapiens, UniProt O95076 139-225, N203Q) (O95076 139-225 N203Q): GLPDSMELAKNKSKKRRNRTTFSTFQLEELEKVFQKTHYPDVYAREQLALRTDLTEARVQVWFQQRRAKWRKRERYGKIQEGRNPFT

SHOX [6] = target: SHOX (Homo sapiens, UniProt O15266 103-189, R173C)
Sequence of SHOX (Homo sapiens, UniProt O15266 103-189, R173C) (O15266 103-189 R173C): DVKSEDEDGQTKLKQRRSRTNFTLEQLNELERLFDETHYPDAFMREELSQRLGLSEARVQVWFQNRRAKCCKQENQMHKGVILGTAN

ALX1 [7] = target: ALX1 (Homo sapiens, UniProt Q15699 118-204, L144R)
Sequence of ALX1 (Homo sapiens, UniProt Q15699 118-204, L144R) (Q15699 118-204 L144R): as the sequence (Q15699 118-204 L144V) above, with V27R counted along it

ALX3 [8] = target: ALX3 (Homo sapiens, UniProt O95076 139-225)
Sequence of ALX3 (Homo sapiens, UniProt O95076 139-225) (O95076 139-225): as the sequence (O95076 139-225 N203Q) above, with Q65N counted along it

PROP1 [9] = target: PROP1 (Homo sapiens, UniProt O75360 56-141)
Sequence of PROP1 (Homo sapiens, UniProt O75360 56-141) (O75360 56-141): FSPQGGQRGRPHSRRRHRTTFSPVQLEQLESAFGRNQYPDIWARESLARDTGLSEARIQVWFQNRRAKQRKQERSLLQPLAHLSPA

HESX1 [10] = target: HESX1 (Homo sapiens, UniProt Q9UBX0 95-180, R109Q)
Sequence of HESX1 (Homo sapiens, UniProt Q9UBX0 95-180, R109Q) (Q9UBX0 95-180 R109Q): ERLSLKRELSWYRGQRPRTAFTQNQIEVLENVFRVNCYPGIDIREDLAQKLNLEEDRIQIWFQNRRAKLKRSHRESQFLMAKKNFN

PROP1 [11] = target: PROP1 (Homo sapiens, UniProt O75360 56-141, R99H)
Sequence of PROP1 (Homo sapiens, UniProt O75360 56-141, R99H) (O75360 56-141 R99H): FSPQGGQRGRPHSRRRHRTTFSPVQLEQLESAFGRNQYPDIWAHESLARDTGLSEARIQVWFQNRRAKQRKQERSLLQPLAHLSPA

ALX3 [12] = target: ALX3 (Homo sapiens, UniProt O95076 139-225, L168Q)
Sequence of ALX3 (Homo sapiens, UniProt O95076 139-225, L168Q) (O95076 139-225 L168Q): as the sequence (O95076 139-225 N203Q) above, with L30Q, Q65N counted along it

HESX1 [13] = target: HESX1 (Homo sapiens, UniProt Q9UBX0 95-180, P111T)
Sequence of HESX1 (Homo sapiens, UniProt Q9UBX0 95-180, P111T) (Q9UBX0 95-180 P111T): as the sequence (Q9UBX0 95-180 R109Q) above, with Q15R, P17T counted along it

ALX3 [14] = target: ALX3 (Homo sapiens, UniProt O95076 139-225, L168V)
Sequence of ALX3 (Homo sapiens, UniProt O95076 139-225, L168V) (O95076 139-225 L168V): as the sequence (O95076 139-225 N203Q) above, with L30V, Q65N counted along it

PROP1 [15] = target: PROP1 (Homo sapiens, UniProt O75360 56-141, F88S)
Sequence of PROP1 (Homo sapiens, UniProt O75360 56-141, F88S) (O75360 56-141 F88S): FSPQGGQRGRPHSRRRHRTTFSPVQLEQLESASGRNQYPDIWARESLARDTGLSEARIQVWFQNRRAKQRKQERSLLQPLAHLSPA

HESX1 [16] = target: HESX1 (Homo sapiens, UniProt Q9UBX0 95-180, F115L)
Sequence of HESX1 (Homo sapiens, UniProt Q9UBX0 95-180, F115L) (Q9UBX0 95-180 F115L): as the sequence (Q9UBX0 95-180 R109Q) above, with Q15R, F21L counted along it

ALX1 [17] = target: ALX1 (Homo sapiens, UniProt Q15699 118-204)
Sequence of ALX1 (Homo sapiens, UniProt Q15699 118-204) (Q15699 118-204): as the sequence (Q15699 118-204 L144V) above, with V27L counted along it

ALX3 [18] = target: ALX3 (Homo sapiens, UniProt O95076 139-225, N203S)
Sequence of ALX3 (Homo sapiens, UniProt O95076 139-225, N203S) (O95076 139-225 N203S): as the sequence (O95076 139-225 N203Q) above, with Q65S counted along it

Sequence of SHOX (Homo sapiens, UniProt O15266 103-189) (O15266 103-189): as the sequence (O15266 103-189 R173C) above, with C71R counted along it
Sequence of HESX1 (Homo sapiens, UniProt Q9UBX0 95-180, R165K) (Q9UBX0 95-180 R165K): as the sequence (Q9UBX0 95-180 R109Q) above, with Q15R, R71K counted along it
Sequence of MSX2 (P35548 130-214 R199I): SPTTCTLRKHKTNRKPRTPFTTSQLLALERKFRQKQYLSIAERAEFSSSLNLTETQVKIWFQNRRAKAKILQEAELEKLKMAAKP
Sequence of ALX4 (Q9H161 200-286 Q225E): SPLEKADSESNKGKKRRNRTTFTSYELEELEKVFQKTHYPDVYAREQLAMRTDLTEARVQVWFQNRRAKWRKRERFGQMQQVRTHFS
Sequence of HESX1 (Homo sapiens, UniProt Q9UBX0 95-180) (Q9UBX0 95-180): as the sequence (Q9UBX0 95-180 R109Q) above, with Q15R counted along it

Sequence | binding signal (HESX1 [1]) | binding signal (SHOX [2]) | binding signal (ALX4) | binding signal (HESX1 [3]) | binding signal (MSX2) | binding signal (ALX1 [4]) | binding signal (ALX3 [5]) | binding signal (SHOX [6]) | binding signal (ALX1 [7]) | binding signal (ALX3 [8]) | binding signal (PROP1 [9]) | binding signal (HESX1 [10]) | binding signal (PROP1 [11]) | binding signal (ALX3 [12]) | binding signal (HESX1 [13]) | binding signal (ALX3 [14]) | binding signal (PROP1 [15]) | binding signal (HESX1 [16]) | binding signal (ALX1 [17]) | binding signal (ALX3 [18])
CCTAATTA | 13.4 upbm affinity estimate (log intensity, higher = more binding, comparable within an allelic series) | 13 upbm affinity estimate (log intensity, higher = more binding, comparable within an allelic series) | 14.1 upbm affinity estimate (log intensity, higher = more binding, comparable within an allelic series) | 13.3 upbm affinity estimate (log intensity, higher = more binding, comparable within an allelic series) | 13.2 upbm affinity estimate (log intensity, higher = more binding, comparable within an allelic series) | 12.2 upbm affinity estimate (log intensity, higher = more binding, comparable within an allelic series) | 8.45 upbm affinity estimate (log intensity, higher = more binding, comparable within an allelic series) | 10.4 upbm affinity estimate (log intensity, higher = more binding, comparable within an allelic series) | 11.8 upbm affinity estimate (log intensity, higher = more binding, comparable within an allelic series) | 12.9 upbm affinity estimate (log intensity, higher = more binding, comparable within an allelic series) | 12.1 upbm affinity estimate (log intensity, higher = more binding, comparable within an allelic series) | 9.96 upbm affinity estimate (log intensity, higher = more binding, comparable within an allelic series) | 12.2 upbm affinity estimate (log intensity, higher = more binding, comparable within an allelic series) | 11.2 upbm affinity estimate (log intensity, higher = more binding, comparable within an allelic series) | 12 upbm affinity estimate (log intensity, higher = more binding, comparable within an allelic series) | 10.8 upbm affinity estimate (log intensity, higher = more binding, comparable within an allelic series) | 7.86 upbm affinity estimate (log intensity, higher = more binding, comparable within an allelic series) | 8.21 upbm affinity estimate (log intensity, higher = more binding, comparable within an allelic series) | 12.9 upbm affinity estimate (log intensity, higher = more binding, comparable within an allelic series) | 8.58 upbm affinity estimate (log intensity, higher = more binding, comparable within an allelic series)
TATTAGAA | 8 upbm affinity estimate (log intensity, higher = more binding, comparable within an allelic series) |  |  | 8.34 upbm affinity estimate (log intensity, higher = more binding, comparable within an allelic series) |  |  |  |  |  |  |  |  |  |  | 7.87 upbm affinity estimate (log intensity, higher = more binding, comparable within an allelic series) |  |  |  |  | 
TAATTAGA | 13.5 upbm affinity estimate (log intensity, higher = more binding, comparable within an allelic series) | 13.1 upbm affinity estimate (log intensity, higher = more binding, comparable within an allelic series) | 14.2 upbm affinity estimate (log intensity, higher = more binding, comparable within an allelic series) | 13.5 upbm affinity estimate (log intensity, higher = more binding, comparable within an allelic series) | 13.2 upbm affinity estimate (log intensity, higher = more binding, comparable within an allelic series) | 12.3 upbm affinity estimate (log intensity, higher = more binding, comparable within an allelic series) | 8.56 upbm affinity estimate (log intensity, higher = more binding, comparable within an allelic series) | 10.5 upbm affinity estimate (log intensity, higher = more binding, comparable within an allelic series) | 12 upbm affinity estimate (log intensity, higher = more binding, comparable within an allelic series) | 12.9 upbm affinity estimate (log intensity, higher = more binding, comparable within an allelic series) | 12.2 upbm affinity estimate (log intensity, higher = more binding, comparable within an allelic series) | 10 upbm affinity estimate (log intensity, higher = more binding, comparable within an allelic series) | 12.2 upbm affinity estimate (log intensity, higher = more binding, comparable within an allelic series) | 11.3 upbm affinity estimate (log intensity, higher = more binding, comparable within an allelic series) | 12.1 upbm affinity estimate (log intensity, higher = more binding, comparable within an allelic series) | 10.9 upbm affinity estimate (log intensity, higher = more binding, comparable within an allelic series) | 8.08 upbm affinity estimate (log intensity, higher = more binding, comparable within an allelic series) | 8.35 upbm affinity estimate (log intensity, higher = more binding, comparable within an allelic series) | 13 upbm affinity estimate (log intensity, higher = more binding, comparable within an allelic series) | 8.71 upbm affinity estimate (log intensity, higher = more binding, comparable within an allelic series)
CCAGGTCC | 6.37 upbm affinity estimate (log intensity, higher = more binding, comparable within an allelic series) |  |  | 6.39 upbm affinity estimate (log intensity, higher = more binding, comparable within an allelic series) |  |  |  |  |  |  | 6.63 upbm affinity estimate (log intensity, higher = more binding, comparable within an allelic series) | 6.29 upbm affinity estimate (log intensity, higher = more binding, comparable within an allelic series) | 6.65 upbm affinity estimate (log intensity, higher = more binding, comparable within an allelic series) |  | 6.38 upbm affinity estimate (log intensity, higher = more binding, comparable within an allelic series) |  | 6.38 upbm affinity estimate (log intensity, higher = more binding, comparable within an allelic series) | 6.42 upbm affinity estimate (log intensity, higher = more binding, comparable within an allelic series) |  | 
AATTAATC | 11.9 upbm affinity estimate (log intensity, higher = more binding, comparable within an allelic series) | 11.9 upbm affinity estimate (log intensity, higher = more binding, comparable within an allelic series) | 13.2 upbm affinity estimate (log intensity, higher = more binding, comparable within an allelic series) | 12 upbm affinity estimate (log intensity, higher = more binding, comparable within an allelic series) | 12.3 upbm affinity estimate (log intensity, higher = more binding, comparable within an allelic series) | 11.9 upbm affinity estimate (log intensity, higher = more binding, comparable within an allelic series) | 8.39 upbm affinity estimate (log intensity, higher = more binding, comparable within an allelic series) | 9.4 upbm affinity estimate (log intensity, higher = more binding, comparable within an allelic series) | 11.6 upbm affinity estimate (log intensity, higher = more binding, comparable within an allelic series) | 12.5 upbm affinity estimate (log intensity, higher = more binding, comparable within an allelic series) | 11.2 upbm affinity estimate (log intensity, higher = more binding, comparable within an allelic series) | 9.36 upbm affinity estimate (log intensity, higher = more binding, comparable within an allelic series) | 11.1 upbm affinity estimate (log intensity, higher = more binding, comparable within an allelic series) | 10.6 upbm affinity estimate (log intensity, higher = more binding, comparable within an allelic series) | 10.7 upbm affinity estimate (log intensity, higher = more binding, comparable within an allelic series) | 10.2 upbm affinity estimate (log intensity, higher = more binding, comparable within an allelic series) | 7.81 upbm affinity estimate (log intensity, higher = more binding, comparable within an allelic series) | 7.79 upbm affinity estimate (log intensity, higher = more binding, comparable within an allelic series) | 12.3 upbm affinity estimate (log intensity, higher = more binding, comparable within an allelic series) | 8.52 upbm affinity estimate (log intensity, higher = more binding, comparable within an allelic series)
ATTAATAG | 10.6 upbm affinity estimate (log intensity, higher = more binding, comparable within an allelic series) |  |  | 10.6 upbm affinity estimate (log intensity, higher = more binding, comparable within an allelic series) |  |  | 8.58 upbm affinity estimate (log intensity, higher = more binding, comparable within an allelic series) |  |  |  |  | 8.2 upbm affinity estimate (log intensity, higher = more binding, comparable within an allelic series) |  |  | 9.29 upbm affinity estimate (log intensity, higher = more binding, comparable within an allelic series) |  |  | 7.97 upbm affinity estimate (log intensity, higher = more binding, comparable within an allelic series) |  | 
